What all share (assay): DAPPL (digital affinity profiling via proximity ligation, sequencing); 10 mM Tris-HCl pH 7.5, 50 mM NaCl, 1 mM DTT, 4% glycerol, room temperature, 30 min; GST-TFs on glutathione beads, 16-mer random dsDNA library, 0.1% formaldehyde crosslink after washing; high values mean tight binding
Details in all cases: protein: recombinant; tags: N-terminal GST; dsDNA, one strand shown

For one experiment, the target named is T1, ERF (Homo sapiens, UniProt P50548 1-548).
T1 sequence: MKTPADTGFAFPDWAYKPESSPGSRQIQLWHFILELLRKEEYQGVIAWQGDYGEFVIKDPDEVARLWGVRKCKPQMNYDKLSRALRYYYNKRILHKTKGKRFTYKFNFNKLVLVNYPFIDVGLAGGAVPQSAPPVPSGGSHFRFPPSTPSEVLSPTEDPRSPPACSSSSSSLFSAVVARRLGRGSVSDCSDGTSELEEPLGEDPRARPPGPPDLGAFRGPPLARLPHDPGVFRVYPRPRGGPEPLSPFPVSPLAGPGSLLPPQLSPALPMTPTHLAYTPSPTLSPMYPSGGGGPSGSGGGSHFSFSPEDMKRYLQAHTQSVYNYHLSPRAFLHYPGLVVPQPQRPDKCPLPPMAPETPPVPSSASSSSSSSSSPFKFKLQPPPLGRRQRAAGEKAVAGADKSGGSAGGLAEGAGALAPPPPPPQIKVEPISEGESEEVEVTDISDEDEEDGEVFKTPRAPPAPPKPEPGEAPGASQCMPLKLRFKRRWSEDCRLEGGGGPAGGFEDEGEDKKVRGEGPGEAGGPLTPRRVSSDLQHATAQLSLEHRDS
Put shortly: (§1)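 Pools of DNA-barcoded human transcription factors, expressed in yeast as GST fusions on glutathione beads and combined with a tag-only sample, were incubated with 200 nmole of a 16-mer random double-stranded DNA library. Incubation took 30 min at room temperature in Tris/NaCl/DTT/glycerol buffer and was followed by washing, 0.1% formaldehyde crosslinking, proximity ligation (BsaI/T4 ligase, 1 h, 37 °C), PCR amplification and sequencing on an Illumina NextSeq500. Binding signal is the ratio of a hexamer's read frequency for a factor to its frequency for the tag-only sample.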

For a further experiment, the target named is T2, ETV3L (Homo sapiens, UniProt Q6ZN32 1-361).
T2 sequence: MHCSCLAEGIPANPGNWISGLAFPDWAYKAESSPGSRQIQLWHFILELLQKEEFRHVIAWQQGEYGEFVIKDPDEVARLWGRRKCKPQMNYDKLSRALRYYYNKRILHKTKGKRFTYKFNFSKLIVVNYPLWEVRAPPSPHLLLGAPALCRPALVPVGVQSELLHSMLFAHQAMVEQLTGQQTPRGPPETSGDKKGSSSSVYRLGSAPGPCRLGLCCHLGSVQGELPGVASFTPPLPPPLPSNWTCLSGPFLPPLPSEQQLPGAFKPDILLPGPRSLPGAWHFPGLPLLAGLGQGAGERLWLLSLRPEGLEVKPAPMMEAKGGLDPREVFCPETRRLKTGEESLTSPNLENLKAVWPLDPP
Put shortly: as §1

Another experiment deals with T3, ETS2 (Homo sapiens, UniProt P15036 1-469).
T3 sequence: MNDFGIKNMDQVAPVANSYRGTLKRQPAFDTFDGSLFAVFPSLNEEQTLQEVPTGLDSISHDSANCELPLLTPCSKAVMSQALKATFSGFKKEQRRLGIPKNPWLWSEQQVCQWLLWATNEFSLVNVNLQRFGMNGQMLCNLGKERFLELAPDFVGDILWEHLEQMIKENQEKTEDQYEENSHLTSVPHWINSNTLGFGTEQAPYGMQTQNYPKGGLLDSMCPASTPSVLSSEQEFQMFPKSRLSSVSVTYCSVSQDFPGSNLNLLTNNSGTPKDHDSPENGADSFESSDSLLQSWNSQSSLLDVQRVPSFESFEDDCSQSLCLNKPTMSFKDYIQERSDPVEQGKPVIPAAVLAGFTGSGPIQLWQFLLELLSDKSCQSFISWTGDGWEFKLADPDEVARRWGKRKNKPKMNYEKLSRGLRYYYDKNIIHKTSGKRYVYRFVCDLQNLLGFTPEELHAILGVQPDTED
The procedure, abridged: as §1

For a further experiment, the target named is T4, ETV7 (Homo sapiens, UniProt Q9Y603 1-341).
T4 sequence: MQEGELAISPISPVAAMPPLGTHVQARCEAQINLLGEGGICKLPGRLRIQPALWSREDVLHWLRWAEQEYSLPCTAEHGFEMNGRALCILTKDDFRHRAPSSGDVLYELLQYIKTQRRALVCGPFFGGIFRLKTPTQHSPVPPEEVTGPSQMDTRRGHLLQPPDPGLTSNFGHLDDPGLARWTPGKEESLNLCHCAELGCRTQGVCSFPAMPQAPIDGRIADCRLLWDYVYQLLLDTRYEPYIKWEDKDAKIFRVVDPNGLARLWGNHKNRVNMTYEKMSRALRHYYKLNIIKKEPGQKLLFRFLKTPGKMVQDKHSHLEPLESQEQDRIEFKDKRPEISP
Put shortly: as §1

A further experiment addresses T5, ELF5 (Homo sapiens, UniProt Q9UKW6-2 1-255).
T5 sequence: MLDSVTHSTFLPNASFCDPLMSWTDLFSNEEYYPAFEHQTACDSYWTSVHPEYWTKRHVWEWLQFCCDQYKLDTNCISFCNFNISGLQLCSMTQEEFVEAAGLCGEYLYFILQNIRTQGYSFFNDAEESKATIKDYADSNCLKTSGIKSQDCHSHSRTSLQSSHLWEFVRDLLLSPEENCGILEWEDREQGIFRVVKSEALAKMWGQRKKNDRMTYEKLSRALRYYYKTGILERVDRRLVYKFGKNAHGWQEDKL
Put shortly:
as §1

The target of a further experiment is T6, ETV3 (Homo sapiens, UniProt P41162-2 1-143).
T6 sequence: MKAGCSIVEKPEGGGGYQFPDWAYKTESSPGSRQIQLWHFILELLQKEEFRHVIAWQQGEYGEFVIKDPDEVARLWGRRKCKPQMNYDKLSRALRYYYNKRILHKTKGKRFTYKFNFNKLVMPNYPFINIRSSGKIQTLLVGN
The procedure, abridged:
as §1

The next experiment concerns the target ETV6 (Homo sapiens, UniProt P41212 1-452). Put shortly: as §1
In a further experiment the target is T7, SPDEF (Homo sapiens, UniProt O95238 1-335).
T7 sequence: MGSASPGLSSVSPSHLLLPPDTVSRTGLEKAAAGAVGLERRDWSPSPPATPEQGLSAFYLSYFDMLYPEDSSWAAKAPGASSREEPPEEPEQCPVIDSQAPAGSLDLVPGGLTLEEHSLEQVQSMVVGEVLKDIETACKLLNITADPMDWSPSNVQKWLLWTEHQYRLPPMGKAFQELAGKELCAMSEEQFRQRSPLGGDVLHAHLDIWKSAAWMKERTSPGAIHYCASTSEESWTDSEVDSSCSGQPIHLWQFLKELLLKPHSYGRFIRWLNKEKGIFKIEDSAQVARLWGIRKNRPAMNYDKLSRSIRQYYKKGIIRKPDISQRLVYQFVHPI
Put shortly:
as §1

Chain of ETV6 (P41212 whole entry): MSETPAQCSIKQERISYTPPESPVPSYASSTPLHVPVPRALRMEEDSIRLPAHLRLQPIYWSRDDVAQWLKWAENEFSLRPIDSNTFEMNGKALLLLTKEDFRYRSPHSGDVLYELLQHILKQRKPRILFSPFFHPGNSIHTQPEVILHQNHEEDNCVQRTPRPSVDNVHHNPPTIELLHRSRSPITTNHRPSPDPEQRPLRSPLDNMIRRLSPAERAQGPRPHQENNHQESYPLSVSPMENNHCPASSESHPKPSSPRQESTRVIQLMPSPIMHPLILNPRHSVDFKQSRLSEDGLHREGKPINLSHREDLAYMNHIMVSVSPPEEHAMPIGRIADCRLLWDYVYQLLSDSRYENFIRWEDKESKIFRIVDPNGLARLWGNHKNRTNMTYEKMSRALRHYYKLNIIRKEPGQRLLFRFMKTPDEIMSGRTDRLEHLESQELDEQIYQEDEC

For CCATTA, the binding signal is 1.07 fold enrichment (6-mer frequency, TF over GST control) with ERF; 1.16 fold enrichment (6-mer frequency, TF over GST control) with ETV3L; 1.12 fold enrichment (6-mer frequency, TF over GST control) with ETS2; 1.13 fold enrichment (6-mer frequency, TF over GST control) in the experiment with ETV7; 1.08 fold enrichment (6-mer frequency, TF over GST control) in the experiment with ELF5; 1.11 fold enrichment (6-mer frequency, TF over GST control) in the experiment with ETV3. For the same sequence, in the experiment with ETV6, the binding signal was 1.13 fold enrichment (6-mer frequency, TF over GST control).
Consider ACGCAC, for which the binding signal with ERF was 1.13 fold enrichment (6-mer frequency, TF over GST control); with ETV3L it was 1.01 fold enrichment (6-mer frequency, TF over GST control); in the experiment with ETS2 it was 1.09 fold enrichment (6-mer frequency, TF over GST control); in the experiment with ETV7, 1.03 fold enrichment (6-mer frequency, TF over GST control); with ELF5, 1.03 fold enrichment (6-mer frequency, TF over GST control); with ETV3, 1.13 fold enrichment (6-mer frequency, TF over GST control). Besides, the binding signal with ETV6 was 1.02 fold enrichment (6-mer frequency, TF over GST control).
For CCTAGA, the binding signal with ERF is 1.05 fold enrichment (6-mer frequency, TF over GST control); with ETS2, 1.05 fold enrichment (6-mer frequency, TF over GST control); with SPDEF it was 1.01 fold enrichment (6-mer frequency, TF over GST control).
For AACGTA, the binding signal with ERF is 1.05 fold enrichment (6-mer frequency, TF over GST control); in the experiment with SPDEF it was 1.01 fold enrichment (6-mer frequency, TF over GST control); with ETV7 it was 1.05 fold enrichment (6-mer frequency, TF over GST control); in the experiment with ELF5, 1 fold enrichment (6-mer frequency, TF over GST control); in the experiment with ETV3, 1.04 fold enrichment (6-mer frequency, TF over GST control); with ETV6, 1.03 fold enrichment (6-mer frequency, TF over GST control).
On to AAGGTT, for which the binding signal with ERF is 1.01 fold enrichment (6-mer frequency, TF over GST control); in the experiment with ETS2, 1.08 fold enrichment (6-mer frequency, TF over GST control); with SPDEF, 1.02 fold enrichment (6-mer frequency, TF over GST control); in the experiment with ETV7 it was 1.15 fold enrichment (6-mer frequency, TF over GST control); with ELF5, 1.1 fold enrichment (6-mer frequency, TF over GST control); with ETV3, 1.07 fold enrichment (6-mer frequency, TF over GST control). The binding signal with ETV6 is 1 fold enrichment (6-mer frequency, TF over GST control).
Turning to CGGTAT, the binding signal with ERF was 1.02 fold enrichment (6-mer frequency, TF over GST control); with ETS2 it was 1.01 fold enrichment (6-mer frequency, TF over GST control); in the experiment with SPDEF it was 1.32 fold enrichment (6-mer frequency, TF over GST control); with ELF5, 1.1 fold enrichment (6-mer frequency, TF over GST control); with ETV3, 1.05 fold enrichment (6-mer frequency, TF over GST control); in the experiment with ETV6 it was 1.06 fold enrichment (6-mer frequency, TF over GST control).
Take CAACAA: the binding signal in the experiment with ERF was 1.05 fold enrichment (6-mer frequency, TF over GST control); with ETS2 it was 1.08 fold enrichment (6-mer frequency, TF over GST control); with ETV7, 1.02 fold enrichment (6-mer frequency, TF over GST control); in the experiment with ELF5, 1.03 fold enrichment (6-mer frequency, TF over GST control); with ETV3 it was 1.08 fold enrichment (6-mer frequency, TF over GST control); with ETV6, 1.01 fold enrichment (6-mer frequency, TF over GST control).
In the case of GGCCCT, the binding signal with ERF is 1.02 fold enrichment (6-mer frequency, TF over GST control); with ETV7, 1.03 fold enrichment (6-mer frequency, TF over GST control); with ETV3, 1.03 fold enrichment (6-mer frequency, TF over GST control).

The values above are taken from publication PMC7862700, “An all-to-all approach to the identification of sequence-specific readers for epigenetic DNA modifications on cytosine”.
